Experimental data taken from PubChem BioAssay AID1159580 (chemical genetic matrix, 2015).
Values joined by “and” are separate entries in the source; they are usually repeats but may differ in a detail not shown here. Equal entries are not always repeated. In all, about 5,500 compounds went through this assay and about 2,000 (36%) were called active. Inconclusive results (about 18%) are left out. Rule as the data show it: active = normalized growth mostly below about 0.91 (no sharp cut-off); inconclusive = no clear call, values can overlap the other calls; inactive = mostly above about 0.92. This is one part of the list.

Test: chemical genetic growth profiling, strain panel (AID 1159580);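 also: tested at 20 µM; growth read once vehicle control cultures reached saturation at 30 °C; 1 = growth at the plate median or of vehicle wells; lower values mean less growth of the strain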
Conditions: S. cerevisiae deletion strains, growth OD

Measured: normalized growth

CC12CC3CC(C)(C1)CC(N)(C3)C2
inactive: locus YAL013W, strain DEP1, hits give low values 1 and 0.983 | locus YAL021C, strain ccr4, hits give low values 1 | locus YAL026C, strain drs2, hits give low values 0.99 | locus YAL030W, strain snc1, hits give low values 0.976 | locus YAL040C, strain CLN3, hits give low values 1.06 | locus YBL061C, strain skt5, hits give low values 0.977 | locus YBR009C, strain hhf1, hits give low values 0.993 | locus YBR021W, strain FUR4, hits give low values 1.02 | locus YBR023C, strain chs3, hits give low values 0.985 | locus YBR171W, strain sec66, hits give low values 0.98 | locus YBR229C, strain ROT2, hits give low values 0.997 | locus YBR231C, strain swc5, hits give low values 0.963 | locus YBR279W, strain paf1, hits give low values 0.981 | locus YCL011C, strain gbp2, hits give low values 1.01 | locus YCL016C, strain dcc1, hits give low values 1.01 | locus YCL029C, strain bik1, hits give low values 1.02 | locus YCL061C, strain MRC1 (second series), hits give low values 0.994 | locus YCL061C, strain MRC1, hits give low values 0.989 | locus YCL069W, strain vba3, hits give low values 0.992 | locus YCR088W, strain abp1, hits give low values 0.982 | locus YDL005C, strain med2, hits give low values 0.988 | locus YDL035C, strain GPR1, hits give low values 0.999 | locus YDL040C, strain nat1, hits give low values 0.986 | locus YDL074C, strain BRE1, hits give low values 1.03 | locus YDL101C, strain DUN1, hits give low values 1.02 | locus YDL134C, strain PPH21, hits give low values 1 | locus YDL185W, strain tfp1, hits give low values 1.01 | locus YDL192W, strain arf1, hits give low values 1.01 | locus YDR001C, strain nth1, hits give low values 0.999 | locus YDR069C, strain doa4, hits give low values 0.983 | locus YDR101C, strain arx1, hits give low values 1.01 | locus YDR137W, strain rgp1, hits give low values 1.01 | locus YDR150W, strain NUM1, hits give low values 0.996 and 1 | locus YDR159W, strain sac3, hits give low values 0.962 | locus YDR162C, strain NBP2, hits give low values 1.01 | locus YDR195W, strain ref2 0.94 | locus YDR297W, strain sur2, hits give low values 0.988 | locus YDR318W, strain mcm21, hits give low values 1.02 | locus YDR334W, strain swr1, hits give low values 1.01 | locus YDR335W, strain msn5, hits give low values 0.986 | locus YDR363W, strain ESC2, hits give low values 0.959 | locus YDR388W, hits give low values 1.01 | locus YDR392W, strain spt3, hits give low values 0.993 | locus YDR502C, strain sam2, hits give low values 1.01 | locus YEL003W, strain gim4, hits give low values 0.986 | locus YEL037C, strain rad23, hits give low values 0.981 | locus YEL061C, strain CIN8 (second series), hits give low values 0.971 | locus YEL061C, strain CIN8, hits give low values 1 | locus YER002W, strain NOP16, hits give low values 1.02 | locus YER015W, strain faa2, hits give low values 0.998 | locus YER016W, strain bim1, hits give low values 0.979 | locus YER110C, hits give low values 1 | locus YER111C, strain swi4, hits give low values 0.983 | locus YER155C, strain BEM2 (second series), hits give low values 0.989 | locus YER155C, strain BEM2, hits give low values 1.01 | locus YER167W, strain BCK2, hits give low values 1.01 | locus YFR010W, strain ubp6, hits give low values 0.988 | locus YGL078C, strain dbp3, hits give low values 0.999 | locus YGL086W, strain mad1, hits give low values 0.988 | locus YGL167C, strain pmr1, hits give low values 1.01 | locus YGL173C, strain kem1, hits give low values 0.957 | locus YGL227W, strain vid30, hits give low values 0.994 | locus YGL240W, strain doc1, hits give low values 0.966 | locus YGL248W, strain PDE1, hits give low values 0.999 | locus YGL253W, strain hxk2, hits give low values 0.977 | locus YGR078C, strain PAC10, hits give low values 1.02 and 0.97 | locus YGR135W, strain pre9, hits give low values 1.01 | locus YGR229C, strain SMI1, hits give low values 1.02 | locus YGR252W, strain gcn5, hits give low values 0.968 | locus YHR013C, strain ard1, hits give low values 0.983 | locus YHR027C, strain rpn1, hits give low values 0.995 | locus YHR030C, strain SLT2, hits give low values 1.01 and 0.993 | locus YHR079C, strain IRE1 (second series), hits give low values 1.01 | locus YHR079C, strain IRE1, hits give low values 0.965 | locus YHR094C, strain hxt1, hits give low values 1.01 | locus YHR129C, strain ARP1, hits give low values 1.02 | locus YHR142W, strain chs7, hits give low values 0.963 | locus YHR200W, strain rpn10, hits give low values 1 | locus YIL066C, strain RNR3, hits give low values 1.01 | locus YIL073C, strain SPO22, hits give low values 1.09 | locus YIL125W, strain kgd1, hits give low values 1 | locus YIR030C, strain dcg1, hits give low values 1.01 | locus YJL092W, strain hpr5, hits give low values 0.983 | locus YJL095W, strain BCK1 (second series), hits give low values 0.985 | locus YJL095W, strain BCK1, hits give low values 1.04 and 1 | locus YJL115W, strain asf1, hits give low values 0.976 | locus YJL129C, strain trk1, hits give low values 0.958 | locus YJL134W, strain LCB3, hits give low values 0.999 | locus YJL154C, strain vps35, hits give low values 0.972 | locus YJL164C, strain tpk1, hits give low values 1.01 | locus YJL166W, strain qcr8, hits give low values 0.984 | locus YJL168C, strain set2, hits give low values 1 | locus YJL187C, strain SWE1 (second series), hits give low values 1.02 | locus YJL187C, strain SWE1, hits give low values 0.992 | locus YJR043C, strain POL32, hits give low values 1.01 | locus YJR066W, strain TOR1, hits give low values 0.923
